These results are taken from PubChem BioAssay AID1259389 (Center for Chemical Genomics, University of Michigan, 2018).

The campaign covered roughly 100,000 compounds. About 620 (0.62%) were called active. How the source made its calls: active means z-score of 3 or more in at least 2 runs; inactive means the rest. The entries come from a sample that favours actives as a whole.

The assay can be described thus: TAR RNA-Tat peptide displacers, HIV-1, primary screen, biochemical, FRET, FAM/TAMRA-labeled Tat (AID 1259389). To be noted: HIV-1 TAR RNA, Tat peptide displacement FRET; hits give high values.
For `O=C(CSc1ncc(S(=O)(=O)c2ccccc2)c(=O)[nH]1)Nc1cccc(F)c1`, the z-score was -1.01 (inactive).

For `CC(C)OCCCNc1c(-c2ccc(C(C)C)cc2)c(=O)c1=O`, the z-score was 10.9 (active). The value for `CC1CCN(S(=O)(=O)c2ccc3nc(Nc4cc(F)ccc4F)ccc3c2)CC1` was 1 (inactive). Under `CCCS(=O)(=O)Nc1cccc(-c2cn3ccsc3n2)c1` stands 15.9 (active); under `CN1CCN(C(=O)Cn2ncn3cccc3c2=O)CC1`, 1.42 (inactive); under `COc1cccc(Nc2nc(-c3cc(OC)ccc3OC)no2)c1`, 1.24 (inactive). With `COc1cccc(C2Nc3cccc4cccc(c34)N2)c1`, the z-score is 21.3 (active). Under `CCCc1cc(=O)[nH]c(Nc2cccc(Br)c2)n1` stands 0.79 (inactive). The value for `C=CCOc1ccc(C2c3c(oc4ccc(F)cc4c3=O)C(=O)N2CCOC)cc1` (stereo unspecified) was 2.08 (inactive); that for `CC(C)CNc1oc(-c2ccc(S(=O)(=O)N3CCc4ccccc4C3)cc2)nc1C#N` was 0.36 (inactive). Under `C=CCSc1ncc(Cl)c(C(=O)Nc2c(C(=O)Nc3ccc(OC)cc3)oc3ccccc23)n1` stands 1.45 (inactive); under `CCc1ccc(S(=O)(=O)Nc2cccc(-c3ccc(S(C)(=O)=O)nn3)c2)s1`, -0.88 (inactive); under `CN1CCN(c2cc(NCCCC(=O)O)c3c4c(onc24)-c2ccccc2C3=O)CC1`, 1.94 (inactive). `Cc1nn2c(=O)cc(CSc3nnc(COc4ccccc4C)n3C)nc2s1`: the z-score was -1.46 (inactive). Under `CCCC(=O)Nc1ccc2nc(SCc3cc(=O)n4nc(C)sc4n3)sc2c1` stands 0.47 (inactive). Under `O=C(O)C1Nc2ccc(Cl)cc2C2C=CCC12` (stereo unspecified) stands 42 (active).

In the case of `Cc1cccc(C(=O)OCc2cc(=O)n3nc(C)sc3n2)c1`, the z-score is -0.36 (inactive). The value for `COc1ccc(C2CC(=O)C3=C(C2)Nc2ccccc2NC3c2cccc(Cl)c2)cc1` (stereo unspecified) was -1.58 (inactive). The value for `Cc1cc(=O)oc2c1c(C)nn2-c1cccc(Br)c1` was 2.1 (inactive); that for `CC(=O)N1N=C(c2cc(C3CC3)nc3ccccc23)OC1c1ccc(F)cc1` (stereo unspecified) was 21.6 (active). Under `CCN(CC)C(=O)CCc1nc(CN2CCN(S(=O)(=O)c3cccs3)CC2)no1` stands -6.66 (inactive). On to `COc1cccc(Nc2c(O)c(=O)c2=O)c1`, for which the z-score was -0.8 (inactive). The value for `COc1ccc(N2CSC3=C(C#N)C(c4cccc(Br)c4)CC(=O)N3C2)cc1` (stereo unspecified) was -0.77 (inactive); that for `CCCNS(=O)(=O)c1ccc2c(c1)oc(=O)n2CC(=O)OCC` was -3.16 (inactive). As for `O=C(Nc1nc2nc(-c3ccccc3)cc(=O)n2[nH]1)C1CCCCC1`, the z-score was 0.88 (inactive). Consider `O=C(CSc1ccc(-c2cccs2)nn1)Nc1ccc(Br)cc1`, for which the z-score was 2.14 (inactive). Under `COc1cccc(C2Nc3cccc4cccc(c34)N2)c1OC` stands 3.46 (inactive); under `Cc1ccc(S(=O)(=O)Nc2ccc3c(c2)oc(=O)n3C)cc1`, 1.19 (inactive); under `CCCN1C(=O)c2cc3sccc3n2CC1(C)C(=O)NC1CCC(C)CC1` (stereo unspecified), 1.88 (inactive). As to `Cc1cc2c(cc3c(=O)n(CC(=O)NC4CCCC(C)C4C)ncn32)s1` (stereo unspecified), the z-score is -0.21 (inactive). The value for `CCOc1ccc2nc(Nc3nc(C)c(CC)c(=O)[nH]3)nc(C)c2c1` was 2.61 (inactive); that for `Brc1ccccc1C1Nc2cccc3cccc(c23)N1` was 5.65 (active). Under `CCn1c(C(C)N2CCCCC2)nc2ccccc21` (stereo unspecified) stands 1 (inactive); under `CCc1cccc(NS(=O)(=O)c2ccc(/C=C/c3onc(C)c3[N+](=O)[O-])cc2)c1`, 1.16 (inactive). The value for `Cn1c(=O)oc2cc(S(=O)(=O)CCC(=O)Nc3cccc(F)c3)ccc21` was 0.47 (inactive); that for `Cc1ccc2cc(-c3noc(CCC(N)=O)n3)c(=O)[nH]c2c1` was 6.88 (active); that for `CCc1ccc(N2CCn3c2nc2c3c(=O)n(CC(=O)O)c(=O)n2C)cc1` was 3.43 (inactive). Consider `COc1ccc(-c2nc3ccccc3[nH]2)cc1OC`, for which the z-score was 2.05 (inactive).

Turning to `Cc1ccc(C2CC(c3cccc(C)c3)n3nc(N)nc3N2)cc1` (stereo unspecified), the z-score is 0.73 (inactive). The value for `Cc1cccc(NS(=O)(=O)c2ccc(-c3ccc(=O)[nH]n3)o2)c1C` was 0.96 (inactive).

Consider `CCC(C)NC(=O)c1ccc(CN2C(=O)C(C)=C(c3ccc(C)cc3)S2(=O)=O)cc1` (stereo unspecified), for which the z-score was 1.92 (inactive). Turning to `O=C(O)c1ccc2c(=O)[nH]c3c(C(=O)NC4CCCCC4)sc(=S)n3c2c1`, the z-score was 10.3 (active).

For the compound `Cc1cc(NS(=O)(=O)c2ccc(-n3cccn3)cc2)ccc1Br`, the z-score was 0.31 (inactive). Regarding `O=c1ccc2cc(S(=O)(=O)N3CCN(C4CCCCC4)CC3)ccc2[nH]1`, the z-score is 18.9 (active).

With `Cc1cc(=O)oc2c1c(C)nn2-c1ccc(Cl)cc1`, the z-score was 6 (active). For the compound `CCNc1nc(NCCN(C)C)nc2c1cnn2C`, the z-score was 1.49 (inactive). The value for `Cc1nnc(NC(=O)CN2C(=O)c3cccnc3Sc3ccccc32)s1` was 1.32 (inactive). The value for `CC1CCCC(NC(=O)C(C)n2ncn3cccc3c2=O)C1C` (stereo unspecified) was 11 (active).

With `CC(CNc1c(-c2ccc(Cl)cc2)c(=O)c1=O)c1ccccc1` (stereo unspecified), the z-score was -0.61 (inactive). The value for `CCCS(=O)(=O)Nc1cccc(-c2ccc(S(=O)(=O)CC)nn2)c1` was -0.4 (inactive); that for `COc1cc(C2CC(=O)N3CN(c4ccc(Br)cc4)CSC3=C2C#N)ccc1O` (stereo unspecified) was 24.7 (active). Under `Cc1nn(C)c(C)c1CNC(=O)Cn1c(-c2cccs2)cc2cc(Cl)ccc21` stands 0.84 (inactive). As to `C=C(C)COc1ccc2oc(C)c(C(=O)OCC)c2c1`, the z-score is 0.55 (inactive). Regarding `CSc1cccc(NC(=O)N2c3ccccc3NC3=C(C(=O)CCC3)C2c2ccco2)c1` (stereo unspecified), the z-score was 0.6 (inactive). Take `CC(=O)N1N=C(c2cc(C3CC3)nc3ccccc23)OC1c1ccc([N+](=O)[O-])s1` (stereo unspecified): the z-score was 2.1 (inactive).

Consider `CC(C)OC(=O)c1ccc(N2CC(O)=C(c3nc4ccccc4n3C)C2=N)cc1`, for which the z-score was -0.32 (inactive). Under `COC(=O)c1ccc(C2C(C(=O)OC3CCCC3)=C(C)NC3=C2C(=O)CCC3)cc1` (stereo unspecified) stands 2.05 (inactive); under `C=CCN(Cc1nc(-c2cccc(C)c2)no1)S(=O)(=O)c1ccccc1`, 1.74 (inactive); under `Cc1c(C(=O)N2CCOCC2)oc2c1-c1nn(CC(=O)NC3CCCc4ccccc43)cc1CC2` (stereo unspecified), 3.05 (inactive). The value for `Cc1c2c(c(O)c3c(O)cccc13)C(=O)OC2[C@@H]1C(N(C)C)C(O)=C(C(N)=O)C(=O)[C@H]1O` (stereo partly specified) was 31 (active); that for `CC1Sc2ccc(S(=O)(=O)N(C)c3ccc(Br)cc3)cc2NC1=O` (stereo unspecified) was 1.17 (inactive). Under `CCCCN(C)S(=O)(=O)c1cc(-c2cc(C)no2)ccc1CC` stands 2.74 (inactive); under `NC(=O)Cn1c(=O)n(Cc2ccc(Cl)cc2)c(=O)c2cccnc21`, -0.39 (inactive). On to `COc1ccccc1C1OC(c2cc(C3CC3)nc3ccccc23)=NN1C(C)=O` (stereo unspecified), for which the z-score was 1.12 (inactive). Under `O=C(CSc1nnc2c3ccccc3nc(-c3ccccc3)n12)Nc1ccccc1` stands 0.64 (inactive). For `CCc1ccc(Nc2nn3c(=O)c4cc5c(cc4nc3s2)OCO5)cc1`, the z-score is 3.98 (inactive). Under `CCN(CC)C(=O)Cn1c(-n2nc(C)cc2C)nc2c(c1=O)CCCC2` stands 1.12 (inactive); under `CCOc1ccc(C2CC(=O)N3CN(c4ccc(OC)cc4OC)CSC3=C2C#N)cc1OC` (stereo unspecified), -4.55 (inactive).

As to `CCCCn1c(=O)[nH]c(=O)c2sc(N)nc21`, the z-score was 0.78 (inactive). With `CCC(C)N(CCNC(=O)Nc1cn(C)c(=O)c2ccccc12)Cc1ccco1` (stereo unspecified), the z-score is 1.06 (inactive). For `O=c1[nH]c(-c2cccc(Cl)c2)nc2c1Cc1cc(F)ccc1O2`, the z-score is 1.31 (inactive). Under `COc1ccc(-c2nc3sccn3c2Nc2ccc(Cl)cc2)cc1` stands 0.26 (inactive); under `COCCNc1c(-c2ccc(Cl)cc2)c(=O)c1=O`, 0.52 (inactive). The value for `CCOC(=O)N1CCN(c2cc(NCCO)c3c4c(onc24)-c2ccccc2C3=O)CC1` was 2.61 (inactive); that for `O=C1c2ccccc2S(=O)(=O)N1Cc1nnnn1-c1ccccc1` was 2.08 (inactive); that for `CCOC(=O)C1CCN(C2C(=O)c3ccccc3N2C(C)=O)CC1` (stereo unspecified) was 1.39 (inactive). The value for `COC(=O)c1cc2n(n1)CC(C)(C(=O)NC1CCC(C)CC1)N(CCc1cccs1)C2=O` (stereo unspecified) was 0.65 (inactive); that for `c1ccc(CSc2nnc(-c3ccco3)c(-c3ccco3)n2)cc1` was 8.76 (active). Consider `CC1CCN(S(=O)(=O)c2ccc3[nH]c(=O)ccc3c2)CC1`, for which the z-score was -0.99 (inactive). Under `CCOc1ccccc1NS(=O)(=O)c1cc2c3c(c1)C(C)C(=O)N3CCC2` (stereo unspecified) stands 2.12 (inactive); under `Cn1c(=O)oc2cc(S(=O)(=O)N3CCC(C(=O)NCCC4=CCCCC4)CC3)ccc21`, -0.51 (inactive). Under `CN(C)CCCNc1cc(N2CCN(c3ccccc3F)CC2)c2noc3c2c1C(=O)c1ccccc1-3` stands 5.01 (active). Take `CSc1cccc(NC(=O)CSc2nnc(C)n3c2cc2oc(C)cc23)c1`: the z-score is 0.7 (inactive). Under `CC1=C(C(=O)OCc2ccccc2)C(c2ccc(O)cc2)C2=C(CC(C)(C)CC2=O)N1` (stereo unspecified) stands 1.82 (inactive). The value for `O=C(Nc1ccccc1Br)c1cnn(-c2ccccc2)c1-n1cccc1` was 1.05 (inactive); that for `COc1ccc(-c2nnc(-c3ccccc3)o2)cc1S(=O)(=O)N1CCc2ccccc2C1` was 0.08 (inactive).

Take `Cc1ccc(Nc2ncnc3c2cnn3C)c(C)c1`: the z-score is 0.03 (inactive). Under `O=S(=O)(c1ccc(Cl)cc1)c1nnn2c1nc(NC1CCCC1)c1sccc12` stands 7.09 (active); under `CC(C)NC(=O)NCCn1cnc2cc(C(=O)N(C)C)ccc21`, -0.27 (inactive); under `C=CCNC(=O)c1sc(=S)n2c1[nH]c(=O)c1ccc(C(=O)OC)cc12`, -0.19 (inactive). Consider `C=CCc1ccccc1OCc1cc(=O)n2nc(-c3ccc(OC)cc3)sc2n1`, for which the z-score is -1.28 (inactive).

As to `NC(=O)C1CCN(c2nc3c(S(=O)(=O)c4cccc(Cl)c4)nnn3c3ccsc23)CC1`, the z-score is 0.52 (inactive).

Consider `COc1ncnc2sc(C(=O)O)c(C)c12`, for which the z-score was 1.15 (inactive). The value for `Oc1ccc(C2Nc3cccc4cccc(c34)N2)cc1` was 4.86 (active); that for `C=CCOC(=O)C1=C(C)NC2=C(C(=O)CC(C)(C)C2)C1c1cc2c(cc1Cl)OCO2` (stereo unspecified) was 0.26 (inactive); that for `O=S(=O)(c1ccc(Cl)cc1)N(Cc1nc(-c2ccccc2)no1)C1CCCCC1` was -0.39 (inactive).
